# According to PubChem BioAssay AID1053183 (Broad Institute, 2014):
# Potency and affinity values are given separately. Calls of active or inactive are those of the source.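 Rule for the calls: active = cytotoxic compounds with fitted half-maximal concentration at most double the highest valid dose; inconclusive = flat curve with moderate signal loss, or unreliable fit; inactive = the rest.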
# Test: cytotoxicity in HepG2 cells, dose response, cytotoxicity control, cell-based, cherry-picked samples (AID 1053183)
# Details: HepG2 viability, CellTiter-Glo ATP luminescence, 72 h; series mostly up to 26 µM
row,Compound,outcome
1,C/C=C/c1ccc([C@H]2[C@@H](CO)N3C(=O)CN(Cc4ccc(F)cc4)C[C@@H]23)cc1,inactive
2,C[C@H](CO)N1C[C@H](C)[C@@H](CN(C)Cc2ccccc2)Oc2c(NC(=O)Cc3cn(C)c4ccccc34)cccc2C1=O,inactive
3,CN(C)C(=O)c1cccc(-c2ccc(C3[C@@H]4CN(Cc5ccccc5F)C[C@H]3N4)cc2)c1 (stereo partly drawn),inactive
4,COc1cccc(-c2cccc(-c3nc(C(=O)Nc4ccc(-c5ccccc5)cc4)cc4c3[C@@H](CCO)N(S(=O)C(C)(C)C)C4)c2)c1 (stereo partly drawn),inactive
5,CNC[C@@H]1Oc2cc(C#Cc3ccccc3OC)ccc2S(=O)(=O)N([C@H](C)CO)C[C@H]1C,inactive
6,COc1ccc2c3c(n(C)c2c1)[C@@H](CO)N(CC1CC1)CC31CN(C(=O)c2ccc3c(c2)OCO3)C1,inactive
7,CO[C@@H](CN(C)Cc1cc(F)ccc1F)[C@@H](C)CN(C(=O)Nc1ccc(C(F)(F)F)cc1)[C@H](C)CO,inactive
8,C[C@@H]1CN([C@@H](C)CO)C(=O)Cc2cc(NC(=O)C3CCCCC3)ccc2O[C@@H]1CN(C)Cc1ccc(Cl)c(Cl)c1,inactive
